Rows were chosen to be rich in hits. Some 10% of all compounds tested hit in one or more screens of this group.
HP1b chromo inh: HP1-beta chromodomain-methylated histone interaction inhibition | AlphaScreen HP1-beta / biotin-H3K9me3 peptide binding | Potency, µM (series often up to 114 µM), for inactives: top-dose activity change, negative = inhibition, most hits filed as inhibitors | hit rate 0.56% among 390,000; note: nearly all actives have a fitted effect of over 70% in size
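AlphaScreen: HP1-beta (50 nM) preformed 30 min with biotin-H3(1-18)K9me3 peptide (50 nM) in PBS pH 7.4, 0.01% Tween-20. Compound added for 30 min at RT, then streptavidin donor/nickel chelate acceptor beads (10 ug/mL) for 30 min.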
L3MBTL1 inh: L3MBTL1 (human) inhibition; AlphaScreen L3MBTL1–H3K9me1 peptide binding; Q9Y468; Potency, µM (titrated, usually from 57.1 µM), inactives show top-dose activity, negative = inhibition, most hits filed as inhibitors; hit rate 0.66% among 230,000; AID 485360; note: % is set by controls: 0 for no effect and ±100 for the full control effect; nearly all actives have a fitted effect of over 60% in size
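L3MBTL1 50 nM + b-AHA-H3(1-15)K9me1 75 nM, 30 min RT; compound added, 30 min RT; streptavidin donor/Ni-chelate acceptor beads 10 ug/mL each final, 30 min RT dark; AlphaScreen read.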
G9a inh: blocks human histone lysine methyltransferase G9a | G9a H3K9 monomethylation, AlphaScreen, 2 h | hit rate 8.8% among 350,000 | Potency, µM (series often up to 102 µM), inactives show top-dose activity, negative = inhibition, usual class: inhibitors | Q96KQ7; note: % is set by controls: 0 for no effect and ±100 for the full control effect; nearly all actives have a fitted effect of over 75% in size
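G9a (20 nM) preincubated 15 min RT with compounds, then 500 nM biotinylated H3K9 peptide and 20 uM SAM added; 2 h RT reaction. Monomethyl-H3K9 product detected by AlphaScreen with anti-H3K9me1 antibody, streptavidin donor and anti-rabbit IgG acceptor beads.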
JMJD2A Tudor inh: blocks the human JMJD2A Tudor domain; O75164; AlphaScreen JMJD2A-Tudor / H3K4me3 peptide binding; Potency, µM (top dose mostly 114 µM), for inactives: top-dose activity change, negative = inhibition, actives largely listed as inhibitors; hit rate 4.4% among 390,000; AID 504339; note: % is set by controls: 0 for no effect and ±100 for the full control effect; nearly all actives have a fitted effect of over 50% in size
BAZ2B block: inhibitors of human BAZ2B bromodomain | Q9UIF8 | AlphaScreen BAZ2B-H3K14Ac peptide displacement | Potency, µM (doses to about 114 µM), inactives show at the highest dose activity change, negative = inhibition, actives largely listed as inhibitors | hit rate 4.4% among 360,000; note: % is set by controls: 0 for no effect and ±100 for the full control effect; nearly all actives have a fitted effect of over 60% in size
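Inhibition is scored as reduced AlphaScreen emission. The BAZ2B/b-H3(5-23)K14Ac complex (50 nM each) in PBS pH 7.4, 0.01% Tween-20 meets compound (up to 110 uM) for 30 min at RT before bead addition.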
GLS inh: glutaminase GLS (human) inhibition | GLS enzymatic activity, qHTS titration | hit rate 0.21% among 410,000 | Potency, µM (series often up to 45.5 µM), without a hit: top-dose activity change, negative = inhibition, most hits filed as inhibitors; note: % is set by controls: 0 for no effect and ±100 for the full control effect
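hKGA; 45 mM KH2PO4 pH 8.2 + 0.02% Tween-20; cpd via pin tool; 1 mM Gln soln; GluOx/HRP/Amplex Red; RT 30 min; fluor. t0 & final.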
Starred values were filed as active, the others as inactive; ? = inconclusive; nt = not tested or not shown; [ ] = dose if it differs, or a comment. Calls come from the whole dose curve; as a rule, active = well fitted curve in the direction sought with a large enough effect; inconclusive = small, poorly fitted or top-dose-only effect, or another doubt; inactive = no such curve, though single readings can be large; an effect the other way counts as inactive or inconclusive. Potency is the fitted concentration of half-maximal effect.

SMILES	HP1b chromo inh	L3MBTL1 inh	G9a inh	JMJD2A Tudor inh	BAZ2B block	GLS inh
COc1cc(/C=C2\SC(=S)N(NS(=O)(=O)c3ccc(C)cc3)C2=O)cc(OC)c1OC	-3%	-22%	nt	?	?	4%
CCOC(=O)/C(C#N)=N/Nc1c(C)n(C)n(-c2ccccc2)c1=O	56%	nt	18µM*	-17%	79µM*	0%
CCCN1CNc2c(c(=O)[nH]c(=S)n2CCc2cccc(C)c2)C1	33%	nt	nt	-7%	nt	nt
N#C/C(=N\O)c1nc2ccccc2[nH]1	15%	-6%	9%	56µM*	?	9%
CC(CN1CCN(Cc2ccccc2)CC1)c1ccccc1 (configuration not stated)	-8%	-3%[2.29 µM]	22%[0.501 µM]	89µM*	-8%	4%
Cc1ccc(-c2nnc(Nc3ccc(S(N)(=O)=O)cc3)c3ccccc23)cc1S(=O)(=O)N1CCOCC1	31%	nt	-50%[59 µM]	-21%	-10%	1%
O=C(NN1C(=O)/C(=C/c2cccs2)SC1=S)c1ccccc1	35%	8%	7%[59 µM]	-6%	11%	-10%
Cc1ccc(-c2nnn3c2nc(NCC(C)c2ccccc2)c2ccccc23)cc1 (configuration not stated)	51%	nt	4%[59 µM]	6%	4%	-2%
COc1ccc(C(=O)Nc2nc3ccc(S(C)(=O)=O)cc3s2)cc1	42%	9%	?	-1%	11%	5%
Cc1cc(C)cc(NS(=O)(=O)c2ccc(-c3cc(C)no3)cc2)c1	54%	nt	?	-2%	-13%	-3%
CCCCn1c(-c2nn(C)c(C)c2Cl)n[nH]c1=S	-30%	1%	11µM*	8.9µM*	11%[57.1 µM]	-11%
O=C(CN1CCCCCCC1)N/N=C/c1ccccc1F	-3%	-12%	13µM*	71µM*	56µM*	19%
O=C(COC(=O)c1cccc(S(=O)(=O)N2CCN(c3ccccc3)CC2)c1)NCc1ccco1	-54%	?	45µM*	22µM*	45µM*	7%
Cc1cccc(N2CCN(C(=O)CN3CCSc4ccccc43)CC2C)c1 (configuration not stated)	-15%[57 µM]	nt	-44%[59 µM]	50µM*	?	13%
O=C(Nc1ccc(Nc2ccccc2)cc1)c1c(F)c(F)c(F)c(F)c1F	3%	-9%	nt	-25%	-11%	?
O=C(/C=C/c1ccccc1)Nc1nc(-c2cccs2)ns1	48%	nt	6%[59 µM]	-24%	-15%	2%
CCOC(=O)c1c(C)[nH]c(CCC(=O)NCc2ccc(N(C)C)cc2)c1C	-3%[57 µM]	nt	-3%[59 µM]	?	-37%	8%
CC1=NN(c2ccccc2)C(=O)/C1=C/c1ccc(Cl)cc1	?	?	40µM*	?	?	-13%
O=C(CSc1nc2ccccc2s1)NNC(=S)Nc1ccccc1	5%	-14%	3.5µM*	-14%	1%	14%
COc1ccc(NC(=O)CCc2nc3c(C)nn(-c4ccc(C)cc4)c3n(C)c2=O)c(OC)c1	22%	nt	-8%[12.7 µM]	-4%	-12%	-4%
COc1cccc(-n2c(CN3CCN(c4ccccn4)CC3)nc3ccc([N+](=O)[O-])cc3c2=O)c1	-7%[57 µM]	nt	28µM*	-32%	56µM*	-20%
CCN(Cc1ccccc1)Cc1c(O)ccc2c(=O)c(-c3ccccc3OC)c(C(F)(F)F)oc12	27%	nt	?	-20%	-11%	2%
Cc1cccc(OCC(=O)Nc2ccc(N3CCCC3)cc2)c1C	-23%	-12%	28µM*	?	nt	?
COCCNc1ncnc2ccc(-c3ccc(C(=O)N(C)C)cc3)cc12	nt	nt	16%[0.501 µM]	nt	nt	nt
COc1cc(/C=N\N=C2/SC(CC(=O)O)C(=O)N2c2ccc(O)cc2)ccc1O (configuration not stated)	6%	-3%	-5%	-10%	12%	-23%

Compound activity from PubChem.
